This note sets out measurements from PubChem BioAssay AID1851 (National Center for Advancing Translational Sciences (NCATS), 2009).

SMILES strings stand for the structures. Where “and” joins values, the source holds several entries; their conditions need not be identical. Identical values can stand only once. Screen size: about 16,000 compounds; about 5,100 (32%) were called active. Another 25% or so got no clear call; they are omitted. This is one part of the list. A number with no mark means an inactive call. Calls come from the whole dose curve; as a rule, active = well fitted curve in the direction sought with a large enough effect; inconclusive = small, poorly fitted or top-dose-only effect, or effect the other way; inactive = no such curve, though single readings can be large or run the other way.
% is set by controls: 0 for no effect and ±100 for the full control effect.

For this experiment, the target named is Cytochrome P450 3A4 (Homo sapiens) (UniProt P08684). Description: Cytochrome panel assay with activity outcomes. The following applies: recombinant CYP, pro-luciferin dealkylation, luminescence, p450-cyp3a4; series mostly up to 57.1 µM; activity, negative = inhibition: at the top concentration.
Cytochrome P450 3A4 (Homo sapiens), sequence (P08684 whole entry, looked up): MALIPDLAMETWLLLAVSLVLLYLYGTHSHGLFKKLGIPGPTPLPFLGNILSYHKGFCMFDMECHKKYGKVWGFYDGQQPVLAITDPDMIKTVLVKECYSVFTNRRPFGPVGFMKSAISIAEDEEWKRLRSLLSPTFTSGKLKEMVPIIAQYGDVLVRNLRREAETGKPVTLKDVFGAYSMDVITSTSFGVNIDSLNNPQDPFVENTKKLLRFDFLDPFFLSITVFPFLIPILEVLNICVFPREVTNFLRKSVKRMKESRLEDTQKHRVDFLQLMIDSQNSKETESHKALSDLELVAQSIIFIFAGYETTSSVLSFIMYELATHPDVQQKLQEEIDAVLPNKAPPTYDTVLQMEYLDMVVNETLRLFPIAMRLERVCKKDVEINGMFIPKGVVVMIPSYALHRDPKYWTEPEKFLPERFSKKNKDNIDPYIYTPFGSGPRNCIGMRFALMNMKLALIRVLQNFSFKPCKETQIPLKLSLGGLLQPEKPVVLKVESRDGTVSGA
By AC50 is commonly meant the concentration giving half of the maximal activity seen. For `COCCn1c(=O)c(-c2ccc(Cl)cc2)nc2cnc(OC)nc21`, the AC50 is 7.94 µM (active).
For the compound `c1ccc2c(CSCc3cccc4ccccc34)cccc2c1`, the activity, negative = inhibition is -3.97% [at 11.4 µM].
Consider `O=c1c2ccccc2ncn1CCCSc1ccccc1`, for which the “activity, negative = inhibition” value was -8.34%.
Still for that read-out and setting: the value for `O=C(O)[C@@H]1[C@H](C(=O)O)[C@H]2C(=O)C=C[C@H]1N2Cc1ccccc1` was -7.47% [at 11.4 µM]; that for `CC(C)NC(=O)N1CCC2(CC1)CCN(C(=O)c1ccco1)CC2` was 6.91%.
Take `O=C1CCCC=C1[C@H](O)c1ccc([N+](=O)[O-])cc1`: the activity, negative = inhibition was -12.2% [at 11.4 µM].
With `O=S1(=O)C=C(N2CCOCC2)c2ccccc21`, the activity, negative = inhibition is -21% [at 11.4 µM].
Take `O=S(=O)(c1ccc(Cl)cc1)c1cnc(-c2cccnc2)nc1-c1ccccc1`: the AC50 is 8.91 µM (active).
For the compound `CCCCNC(=S)NNC(=O)CCn1nc(C)c(Br)c1C`, the AC50 is 4.47 µM (active).
`O=C(O)C(Sc1ccc(Cl)cc1)Sc1ccc(Cl)cc1`: the activity, negative = inhibition was 12.3% [at 11.4 µM].
The same measure, in the same setting: with `CC(=O)c1ccc(OC(=O)C2c3ccccc3Oc3ccccc32)cc1` the figure was 10.9% [at 2.29 µM]; with `COc1ccc(C(=O)NC2(C(F)(F)F)C(=O)Nc3c2c(=O)[nH]c(=O)n3CCc2ccc(OC)c(OC)c2)cc1` (stereo not drawn), -10.4%; with `O=C(O)c1ccccc1N/N=C\c1ccnc2ccccc12`, -0.0882% [at 2.29 µM].
On to `Cc1ccc(C(=O)N2C3C=CC(C3)C2(C(F)(F)F)C(F)(F)F)cc1` (stereo not drawn), for which the AC50 was 1.12 µM (active).
With `CCn1c2ccccc2c2cc(NC(=O)C(C)Oc3ccc(OC)cc3)ccc21` (stereo not drawn), the AC50 is 6.31 µM (active).
On to `COc1cc(O)oc1C=Nc1ccc(Cl)cc1`, for which the AC50 was 15.8 µM (active).
Same read-out and setting: the value for `CC(C)Oc1ccc(/C(O)=C2/C(=O)C(=O)N(Cc3cccnc3)C2c2ccco2)cc1` (stereo not drawn) was 14.1 µM (active).
For `COc1ccc(-n2c(=O)c(-c3ccccc3)nc3cnc(N4CCOCC4)nc32)cc1`, the “activity, negative = inhibition” value was -13.6%.
The same measure, in the same setting: the value for `NC1=NC2(CCCCCC2)n2c(nc3ccccc32)N1` was -12.8%; that for `Oc1c(Br)cc(Br)cc1CN(Cc1cc(Br)cc(Br)c1O)C1CCCCC1` was -22.2% [at 11.4 µM].
The same measure, in the same setting: with `C[N+]1(C)CCO[C@](O)(c2ccccc2)C1` the figure was -8.04% [at 11.4 µM]; with `O=C(O)C1=C/C(=C(/c2ccccc2)c2cc(C(=O)O)c(O)c3ccccc23)c2ccccc2C1=O`, 6.76% [at 11.4 µM] and -24.1% [at 11.4 µM].
With `N#CCCn1cc(/C=N/O)c(-c2ccc(Cl)cc2)n1`, the AC50 was 12.6 µM (active).
As to `CCCCc1cc(=O)oc2cc(OCC(=O)N(CC)CC)ccc12`, the “activity, negative = inhibition” value is -26.8%.
Consider `CC1=C(\C=C/C(C)=C/C=C\C(C)=C\C(=O)O)C(C)(C)CCC1`, for which the activity, negative = inhibition was -19.6% [at 25.6 µM].
For the compound `O=C(O)CC[C@]1(C(=O)O)CCC(=O)c2ccccc21`, the activity, negative = inhibition is -0.615% [at 11.4 µM].
Regarding `CC1CCCN(CCCNC(=O)C2CC(=O)N(c3ccc(F)c(Cl)c3)C2)C1` (stereo not drawn), the “activity, negative = inhibition” value is -29%.
Take `Cc1noc(C)c1-c1nc(Nc2ccncc2)c2ccccc2n1`: the AC50 is 0.316 µM (active).
In the case of `CC(C)(C)c1ccc(OC(=O)Nc2ccc(O)c(C(=O)O)c2)cc1`, the activity, negative = inhibition was -11.3% [at 11.4 µM].
The same measure, in the same setting: with `COc1ccccc1CN1CCC2(CC1)CCN(C(=O)c1c(C)noc1C)CC2` the figure was -14.3%; with `Cc1cccc(CNc2ncnc3ccc(-c4cccc(C#N)c4)cc23)c1`, -94.6%.
As to `CC(C)CC(C(=O)NCC1CCCO1)N(C(=O)Cn1nnc(-c2ccc(F)cc2)n1)c1ccccc1F` (stereo not drawn), the AC50 is 14.1 µM (active).
Turning to `CC(=O)Nc1ccc(S(=O)(=O)NCC2CCC(C(=O)NCCC(C)C)CC2)cc1` (stereo not drawn), the AC50 was 17.8 µM (active).
Regarding `CC(=O)NNc1cccc(Cl)n1`, the “activity, negative = inhibition” value was 8.92%.
In the case of `Cc1ccc(NC(=O)/C(=C\c2ccc3c(c2)OCO3)NC(=O)c2ccco2)cc1`, the AC50 is 2.51 µM (active).
`O=S(Cc1ccc(Br)cc1)Cc1nnc(SCc2ccc(Cl)cc2)n1-c1ccccc1` (stereo not drawn): the AC50 is 7.08 µM (active).
Turning to `Cc1[nH]c2c(C)cccc2c1CCNC(=O)c1ccc2c(c1[N+](=O)[O-])C(=O)c1ccccc1C2=O`, the AC50 is 3.16 µM (active).
Turning to `O=C(c1cccc(F)c1)N1CCC2(CCCN(Cc3ccccc3)C2)CC1`, the “activity, negative = inhibition” value is -24.7%.
With `C=CCn1c(COc2ccccc2)nnc1SCC(=O)N/N=C/c1ccc(C)cc1`, the AC50 was 3.16 µM (active).
As for `Cn1c(Oc2ccccc2)c(C=O)c2ccccc21`, the “activity, negative = inhibition” value is 9.35%.
On the same count and under the same terms, with `COc1ncc2nc(-c3cccs3)c(=O)n(-c3ccccc3)c2n1` the figure was -29.3%.
On to `O=C(O)CCc1ccc(-c2ccc(Cl)cc2)n1CCC(=O)O`, for which the “activity, negative = inhibition” value was -1.68%.
As to `COc1ccc(N(CC(=O)O)N=O)cc1`, the activity, negative = inhibition is -6.51% [at 11.4 µM].
The same measure, in the same setting: with `COC(=O)c1nc(NC(=O)c2ccccc2)n[nH]1` the figure was -13.8%.
For `CC(=O)OC[C@@H]1O[C@@H](O/N=C2/C[C@@H](O)[C@@H](O)[C@@H]3[C@@H]4C(=O)N(C(C)(C)C)C(=O)[C@H]4CC[C@@H]23)[C@H](OC(C)=O)[C@H](OC(C)=O)[C@@H]1OC(C)=O`, the “activity, negative = inhibition” value was -3.46% [at 11.4 µM].
On the same count and under the same terms, the value for `COc1nnc(OC)c2ccccc12` was 3.31%.
In the case of `COc1ccc(-c2nc3c([nH]2)c(=O)n(C)c(=O)n3C)c(OC)c1`, the concentration at half-maximal activity (AC50) is 1.58 µM (active).
The same measure, in the same setting: with `CC(C)[C@@H]1NC(=O)[C@H](CCCCN)NC(=O)[C@H](Cc2c[nH]c3ccccc23)NC(=O)[C@H](Cc2ccc(O)cc2)NC(=O)[C@H](C)N(C)C(=O)[C@H](Cc2ccccc2)NC1=O` the figure was 3.98 µM (active).
In the case of `N#CCCn1c(=O)c(-c2cccc(C#N)c2)nc2cnc(Oc3cccc(Cl)c3)nc21`, the “activity, negative = inhibition” value is 12.9%.
In the case of `Cn1c(=O)n(-c2ccc(Cl)cc2)c(=O)c2c3c(sc21)COC(C)(C)C3`, the “activity, negative = inhibition” value was 3.78%.
On the same count and under the same terms, with `Cc1sc(NC(=O)/C=C/c2ccc(C(C)C)cc2)c(C#N)c1C` the figure was -11.7%.
On to `O=C(CSc1nnnn1C1CCCC1)Nc1ccc(F)cc1`, for which the half-maximal activity concentration (AC50) is 14.1 µM (active).
On the same count and under the same terms, the value for `C=CCc1cccc2cc(C(=O)N(CC)CC)c(=O)oc12` was 11.2 µM (active).
Regarding `c1ccc2c(c1)ncn2Cc1nnc2sc(-c3ccc4c(c3)OCO4)nn12`, the half-maximal activity concentration (AC50) was 2.24 µM (active).
Consider `CCCCCCCCC(=O)NCc1cc(OC)c(O)cc1I`, for which the AC50 is 3.16 µM (active).
`CC1Cc2ccccc2N1C(=O)Cn1cc([N+](=O)[O-])cn1` (stereo not drawn): the “activity, negative = inhibition” value is -17.8%.
In the case of `CN(Cc1n[nH]c(=S)n1C)S(=O)(=O)c1ccccc1`, the “activity, negative = inhibition” value is -10.1%.
On the same count and under the same terms, with `CCOC(=O)NNC1CC(=O)N(c2ccc(OC)cc2)C1=O` (stereo not drawn) the figure was -9.66%; with `COc1cccc(/C=N/n2nnc3c(cnn3-c3ccccc3)c2=O)c1`, 22%.
Regarding `COc1ccc(NC(=O)N2CCCC3(CCN(S(C)(=O)=O)CC3)C2)cc1`, the AC50 is 31.6 µM (active).
Same read-out and setting: with `COc1ncc2nc(-c3cn(C)c4ccccc34)c(=O)n(Cc3ccc(F)cc3)c2n1` the figure was 6.31 µM (active).
As for `CC1(C)S[C@@H]2[C@H](NC(=O)[C@@H](N)c3ccc(O)cc3)C(=O)N2[C@H]1C(=O)O`, the activity, negative = inhibition was 9.74% [at 25.6 µM].
For the compound `O=C(Nc1c[nH]c(=O)[nH]c1=O)Oc1ccccc1`, the activity, negative = inhibition was -22.1% [at 11.4 µM].
Same read-out and setting: the value for `CC(=O)NN1C(=O)c2ccc(Oc3ccc([N+](=O)[O-])cc3)cc2C1=O` was 1.67%; that for `O=C(O)c1ccccc1-c1ccc(/C=c2\sc3nc4cc(Br)cnc4n3c2=O)o1` was -12.3%.
Consider `CCOC(=O)c1c(NC(=O)CCCN2CCOCC2)sc2c1CC(C)(C)OC2`, for which the AC50 is 7.08 µM (active).
As for `Cc1cccc(CNc2ncncc2-c2ccccc2C)c1`, the AC50 was 0.398 µM (active).
Same read-out and setting: the value for `Cc1ccc2nc(-c3cccnc3)oc2c1` was 39.8 µM (active).
As for `CCn1c(SCC(=O)c2ccc3ccccc3c2)nnc1-c1cccs1`, the AC50 is 3.98 µM (active).
As for `O=c1cnc2cncnc2n1Cc1ccccc1Cl`, the “activity, negative = inhibition” value was -25.7%.
Still for that read-out and setting: with `CC1(C)Cc2ccccc2C(N/N=C/c2cccc(F)c2)=N1` the figure was 14.5% [at 2.29 µM].
With `CC(C)(CN)CN`, the activity, negative = inhibition is -13.3% [at 11.4 µM].
Take `FC(F)(F)c1ccccc1-c1nccc(NCc2cccs2)n1`: the concentration at half-maximal activity (AC50) was 2 µM (active).
Same read-out and setting: with `CC(C)(C)c1ccc(S(=O)(=O)/C=C\C#N)cc1` the figure was 25.1 µM (active).
With `Cc1sc2nc(C3CC3)nc(SCC(=O)N3CC(=O)Nc4ccccc43)c2c1C`, the AC50 was 2.24 µM (active).
Turning to `O=C(CSc1ccc(Cl)cc1)Nc1ccc(N2CCN(C(=O)c3ccc(Cl)cc3)CC2)cc1`, the AC50 was 0.891 µM (active).
On the same count and under the same terms, the value for `CCc1cc2c(nc1CC)CCN(CC/C(C)=N/O[C@@H](C)c1cc(-c3c(C)cc(C)cc3C)no1)C2` was 3.98 µM (active).
Regarding `COCCn1c(Cc2ccccc2)nnc1SCc1nc2ccccc2c(=O)[nH]1`, the concentration at half-maximal activity (AC50) is 3.16 µM (active).
On the same count and under the same terms, with `Cc1cccc(C)c1NC(=O)C(c1ccc(Cl)cc1Cl)N1CCCCC1` (stereo not drawn) the figure was 3.98 µM (active); with `Cc1noc(C)c1-c1nc(NCCN2CCOCC2)c2ccccc2n1`, 12.6 µM (active); with `COc1ccc2c(Cl)c(-c3nnco3)sc2c1`, 7.08 µM (active).
Consider `COc1ccc(-c2cc(CNC(C)=O)on2)cc1`, for which the “activity, negative = inhibition” value is 17.4%.
In the case of `OC(CCCN1CCCCC1)(c1ccccc1)c1ccccc1`, the activity, negative = inhibition was -25.9% [at 25.6 µM].
As for `CCC(Sc1nc(=O)cc(N)n1CCc1ccccc1)C(=O)Nc1ccccc1C#N` (stereo not drawn), the AC50 was 0.1 µM (active).
Consider `Cc1ccc(C)c(/C(=N\N=C(N)N)C2CC2)c1`, for which the activity, negative = inhibition is -27% [at 11.4 µM].
As to `COc1ccc(O[C@H]2C=C[C@@H](c3ccccc3)O[C@H]2COC(=O)CC/C(C)=N\O[C@@H](C)c2cc(-c3c(C)cc(C)cc3C)no2)cc1`, the AC50 is 3.16 µM (active).
In the case of `Cn1c(=O)n(CCC(=O)O)c2ccccc21`, the “activity, negative = inhibition” value was -1.84%.
For the compound `CC1=C/C(=C(/c2ccc(O)c(C)c2)c2ccccc2C(=O)O)C=CC1=O`, the concentration at half-maximal activity (AC50) is 1.58 µM (active).
Regarding `CCCCN1CCC(n2c(=O)[nH]c3ccccc32)CC1`, the “activity, negative = inhibition” value was -14.6%.
With `O=C(Nc1nnc(C2CC2)s1)c1ccc(S(=O)(=O)c2ccccc2)cc1`, the “activity, negative = inhibition” value was 25.6%.
For the compound `Clc1ccccc1-c1ccc2ncnc(NCCN3CCOCC3)c2c1`, the half-maximal activity concentration (AC50) was 5.01 µM (active).
On the same count and under the same terms, with `Nc1ccc(-c2nc3c(Cl)c(N)ccc3[nH]2)cc1` the figure was 1 µM (active); with `Fc1ccc(Cn2c(SCc3ccc(F)c(F)c3)nnc2C(F)(F)F)cc1`, 15.8 µM (active).
Regarding `O=C(Nc1cccc(OC(=O)c2ccco2)c1)c1ccco1`, the “activity, negative = inhibition” value is 3.14% [at 11.4 µM].
Regarding `CC(=O)C1C(c2ccccc2OC(F)F)NC(=O)NC1(O)C(F)(F)F` (stereo not drawn), the “activity, negative = inhibition” value is -21.6%.
Consider `COc1cc(C(=O)Oc2ccccc2/C=N/NC(=O)c2ccc(C)cc2)cc(OC)c1OC`, for which the “activity, negative = inhibition” value is 18.9%.
Regarding `Fc1ccc(COc2ccc(Br)cc2CNCc2ccncc2)cc1`, the AC50 is 0.562 µM (active).
As for `CC1Cc2ccccc2N1C(=O)CSCC(=O)O` (stereo not drawn), the “activity, negative = inhibition” value is -12.7%.
